Assay results reported in PubChem BioAssay (NCATS).
Records with an inconclusive call do not appear. Entries that show only a call come without a potency. Unmarked numbers belong to inactive results. Active and inactive are the calls of the source. Calls come from the whole dose curve; as a rule, active = well fitted curve in the direction sought with a large enough effect; inconclusive = small, poorly fitted or top-dose-only effect, or another doubt; inactive = no such curve, though single readings can be large; an effect the other way counts as inactive or inconclusive. *1 amine or outer side, *2 acyl side, *3 side chain or, on linkers, in order; H or OH if unused. Where a SMILES comes first, the peptide text is derived from it. [ ]: non-standard residue; d: D form. X13 = O=C(C(CC(O)CO)O[*:1])[*:2]; NMeV = CN[CH](C(=O)O)C(C)C; NMeA = CN[CH](C)C(=O)O; βAla = NCCC(=O)O

How the values were obtained:
[1] = target: Calcium and integrin-binding protein 1 (Homo sapiens) (UniProt Q99828); test: Primary qHTS for Identification of Calcium Integrin Binding Protein 1 (CIB1) Competitor (AID 1508620);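 note: GST tagged CIB1 binding a fluorescein labelled alphaIIb integrin peptide tracer; top concentration of the series differs between compounds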
Method in brief: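 CIB1-GST (1 uM final) and compound incubated 15 min at room temperature before adding FITC-alphaIIb peptide tracer (100 nM final). Competition for binding read by fluorescence polarization (ex 480, em 540) after another 15 min at room temperature.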

[2] = Primary qHTS for inhibitors of nuclear receptor binding SET domain protein 2 (NSD2) in an isogenic RCH-ACV NSD2 p.E1099K mutant (9B) (AID 1645876); note: nearly all actives have a fitted effect of over 70% in size
[3] = Primary qHTS for inhibitors of nuclear receptor binding SET domain protein 2 (NSD2) in an RCH-ACV wild type WT cells (2C) (AID 1645877); note: nearly all actives have a fitted effect of over 70% in size

Calcium and integrin-binding protein 1 (Homo sapiens), sequence (Q99828 whole entry, looked up): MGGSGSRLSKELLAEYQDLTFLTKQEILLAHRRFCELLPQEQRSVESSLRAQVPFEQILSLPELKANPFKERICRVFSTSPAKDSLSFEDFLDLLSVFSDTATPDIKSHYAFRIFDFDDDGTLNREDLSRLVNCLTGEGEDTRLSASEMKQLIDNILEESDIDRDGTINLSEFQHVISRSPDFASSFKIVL

Structure (SMILES): C=C1CC[C@@]2(OC1)O[C@H]1CC3[C@@H]4CC=C5C[C@@H](O)C[C@@H](O[C@@H]6OC[C@H](O)[C@H](O)[C@H]6O[C@@H]6O[C@@H](C)[C@H](O)[C@@H](O)[C@H]6O)[C@]5(C)C4CC[C@]3(C)[C@H]1[C@@H]2C (stereo partly drawn)
- Potency [1]: inactive
- Potency [2]: inactive

Structure (SMILES): CC(=O)OC1C(O)/C(C)=C\C2C(OC(=O)c3ccccc3)C(C)CC2(OC(C)=O)C(OC(C)=O)C(C)/C=C/C(C)(C)C1OC(C)=O (stereo not drawn)
- Potency [1]: inactive
- Potency [2]: inactive
- Potency [3]: inactive

Structure (SMILES): O=C(/C=C/c1ccc(O)c(O)c1)O[C@@H]1[C@@H](O)[C@H](OC2CCCCC2O)O[C@H](CO)[C@H]1O (stereo partly drawn)
- Potency [1]: inactive
- Potency [2]: inactive

Structure (SMILES): CC12CC(c3ccoc3)OC(=O)C1CCC1(C)C2CCC(O)C1(C)O (stereo not drawn)
- Potency [1]: inactive
- Potency [2]: inactive
- Potency [3]: inactive

Structure (SMILES): COc1cc(CO)cc(OC)c1O[C@@H]1O[C@H](CO)[C@@H](O)[C@H](O)[C@H]1O
- Potency [1]: inactive
- Potency [2]: inactive
- Potency [3]: inactive

Structure (SMILES): C=C(COC(=O)C(C)C)C1Oc2cc(C(C)=O)ccc2C1OC(=O)C(C)C (stereo not drawn)
- Potency [1]: inactive
- Potency [2]: inactive
- Potency [3]: inactive

Structure (SMILES): CC1(C)CC[C@]2(C(=O)O[C@@H]3O[C@H](CO)[C@@H](O)[C@H](O)[C@H]3O)CC[C@]3(C)C(=CCC4[C@@]5(C)CC[C@H](O[C@@H]6O[C@H](C(=O)O)[C@@H](O[C@@H]7O[C@H](CO)[C@@H](O)[C@H](O)[C@H]7O)[C@H](O)[C@H]6O)C(C)(C)C5CC[C@]43C)C2C1 (stereo partly drawn)
- Potency [1]: inactive
- outcome [2]: inactive [at 9.23 µM]
- activity change, negative = cell killing [3]: 2.22% [at 9.23 µM]

Structure (SMILES): COc1cc(C(CO)C(OC2OC(CO)C(O)C(O)C2O)c2ccc(O)c(OC)c2)ccc1O (stereo not drawn)
- Potency [1]: inactive
- Potency [2]: inactive
- Potency [3]: inactive

Structure (SMILES): CC1=CC2=C(C)C(=O)[C@](C)(O)[C@H](O)C2=CO1
- Potency [1]: inactive
- Potency [2]: inactive
- Potency [3]: inactive

Structure (SMILES): NC[C@@H]1O[C@@H](O[C@@H]2[C@@H](O[C@@H]3O[C@H](CO)[C@@H](O)[C@H]3O)[C@H](O)[C@@H](N)C[C@H]2N)[C@@H](N)[C@H](O)[C@H]1O
- Potency [1]: inactive
- activity change, negative = viability loss [2]: 4.31% [at 9.23 µM]
- outcome [3]: inactive [at 9.23 µM]

Structure (SMILES): CC1(C(=O)O)CCCC2(C)C3CCC4CC3(CCC12)CC4C(=O)O (stereo not drawn)
- Potency [1]: inactive
- Potency [2]: inactive
- Potency [3]: inactive

Structure (SMILES): COC(=O)C1=COC(OC2OC(CO)C(O)C(O)C2O)C2C(C)CC(=O)C12O (stereo not drawn)
- Potency [1]: inactive
- Potency [2]: inactive
- Potency [3]: inactive

Structure (SMILES): C=C1C(OC(C)=O)C(=O)C2C(C)(C)C(O)CCC2(C)C1CC(OC(C)=O)/C(C)=C/COC(C)=O (stereo not drawn)
- Potency [1]: inactive
- Potency [2]: inactive

Structure (SMILES): COCC1OC(OC(C)(C)C2CCC3(C)C=C(C4CCC5C4(C)CC(O)C4OC(C(C)(C)O)CCC45C)CCC3O2)C(NC(C)=O)C(O)C1O (stereo not drawn)
- Potency [1]: inactive
- Potency [2]: inactive
- Potency [3]: inactive

Structure (SMILES): OCC(O)C(c1c[nH]c2ccccc12)c1c[nH]c2ccccc12 (stereo not drawn)
- Potency [1]: inactive
- Potency [2]: inactive
- Potency [3]: inactive

Structure (SMILES): OC[C@H]1O[C@@H](OCCc2ccccc2)[C@H](O)[C@@H](O)[C@@H]1O
- Potency [1]: inactive
- Potency [2]: inactive
- Potency [3]: inactive

Structure (SMILES): CC(=O)OCC1OC(O[C@H]2CC[C@]34C[C@]35CC(O)[C@]3(C)[C@@H]([C@H](C)CC/C=C(\C)C(=O)O)C(O)C[C@@]3(C)C5CC[C@H]4C2(C)C)C(O)C(O)C1OC1OCC(O)C(O)C1O (stereo partly drawn)
- Potency [1]: inactive
- activity change, negative = viability loss [2]: -5.86% [at 9.23 µM]
- activity change, negative = cell killing [3]: -13.7% [at 9.23 µM]

Structure (SMILES): CC1=COC(OC2OC(CO)C(O)C(O)C2O)C2C(CO)CC(OC(=O)/C=C/c3ccc(O)cc3)C12 (stereo not drawn)
- Potency [1]: inactive
- Potency [2]: inactive

Structure (SMILES): COc1ccc(/C=C/C(N)=O)cc1OC
- Potency [1]: inactive
- Potency [2]: inactive
- Potency [3]: inactive

Structure (SMILES): C[C@@H]1O[C@@H](O[C@H]2[C@@H]3C=CO[C@@H](O[C@@H]4O[C@H](CO)[C@@H](O)[C@H](O)[C@H]4O)[C@@H]3[C@@]3(CO)O[C@@H]23)[C@H](O)[C@H](O)[C@H]1OC(=O)/C=C/c1ccc(O)cc1
- Potency [1]: inactive
- Potency [2]: inactive
- Potency [3]: inactive

Structure (SMILES): COC(=O)[C@]1(C)CCC[C@@]2(C)[C@@H]3CC[C@@H]4C[C@@]3(CC[C@@H]21)C[C@H]4C(=O)O
- Potency [1]: inactive
- Potency [2]: inactive

Structure (SMILES): CCC(C)C1NC(=O)C2CCCN2C(=O)C(CC(O)CO)OC(=O)CCNC(=O)C(C)N(C)C(=O)C(C(C)C)N(C)C1=O (stereo not drawn) (cyclo([X13]PI[NMeV][NMeA][βAla]); configuration not given here)
- Potency [1]: inactive
- Potency [2]: inactive

Structure (SMILES): C/C=C(/C)C(=O)OC1C(OC(C)=O)C23C(O)OC4(CCC5C6(C)CCC(OC7OC(C(=O)O)C(O)C(OC8OC(CO)C(O)C(O)C8OC8OC(C)C(O)C(O)C8OC8OCC(O)C(O)C8O)C7OC7OC(CO)C(O)C(O)C7O)C(C)(C)C6CCC5(C)C4(C)CC2OC(C)=O)C3CC1(C)C (stereo not drawn)
- activity change, negative = inhibition [1]: 3.17% [at 12.4 µM]
- activity change, negative = viability loss [2]: 4.87% [at 9.23 µM]
- activity change, negative = cell killing [3]: 3.76% [at 9.23 µM]
